High-throughput results (PubChem BioAssay)
The list is not random: actives were taken first. Their share in the collection is about 19%.
HT1080-NT tox: kills 2HG-producing HT-1080-NT fibrosarcoma cells; HT-1080-NT fibrosarcoma viability, CellTiter-Glo ATP luminescence, 48 h; Potency, µM (series often up to 46.1 µM), for inactives: at the top dose activity, negative = less viability, usual class: cytotoxic; actives 1.6% (n = 360,000); AID 686970;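 further: NT is the 2HG producing partner of a matched IDH1 knockdown line; potency means the concentration at half of the fitted maximal effect; 0% = DMSO-treated cells and -100% = media-only wells without cells; nearly all actives have a fitted effect of over 55% in size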
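Viability of the 2HG-overproducing fibrosarcoma line after 48 hours of compound exposure at 37 degrees C was determined by luminescence with CellTiter-Glo, and concentration-effect curves were then fitted and categorized.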
TDP1 cell CPT: DT40-hTDP1 cell growth loss with CPT; Potency, µM (doses to about 46.2 µM), inactives show at the highest dose activity change, negative = growth inhibition, usual class: inhibitors; chicken DT40 Tdp1-/-;hTDP1 cells + 20 nM CPT, ATP luminescence, 48 h; AID 686979; actives 12% (n = 420,000); further: potency means the concentration at half of the fitted maximal effect; nearly all actives have a fitted effect of over 55% in size
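Chicken DT40 Tdp1-/- cells stably complemented with human TDP1 were seeded at 400 cells/well in medium containing 20 nM camptothecin, exposed to pin-transferred compounds, and grown at 37 °C for at least 48 hr. Viability was read as ATP luminescence.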
ELG1 DNA repair: inhibitors of ELG1-dependent DNA repair in HEK293T cells; HEK293T ELG1-luciferase reporter, luminescence, 16 h; DNA damage induced by 5-fluorouridine; Potency, µM (highest dose often 46.1 µM), for inactives: at the top dose activity change, negative = inhibition, most hits filed as inhibitors; actives 2.3% (n = 330,000); further: potency means the concentration at half of the fitted maximal effect; nearly all actives have a fitted effect of over 55% in size
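Overnight (16 hr) co-exposure of 2,000 cells/well to 5-fluorouridine and compound at 37 °C preceded detection. Luciferase was quantified via ONE-Glo luminescence; loss of signal denotes inhibition.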
DT40 TDP1 no CPT: qHTS for Inhibitors of human tyrosyl-DNA phosphodiesterase 1 (TDP1): qHTS in cells in absence of CPT; actives 15% (n = 420,000); Potency, µM (series often up to 46.2 µM), for the others: at the highest dose activity change, negative = growth inhibition, usual class: inhibitors; DT40 Tdp1-/- hTDP1 cells, no CPT, ATP luminescence, 48 h; further: potency means the concentration at half of the fitted maximal effect; nearly all actives have a fitted effect of over 55% in size
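Cells were dispensed at 400 per well, compounds added by pin tool, plates incubated ≥48 hr at 37 °C, then CellTiter-Glo added for 30 min at room temperature before luminescence reading. Line: DT40 Tdp1-/- complemented with hTDP1; camptothecin omitted.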
HT1080 IDH1KD tx: toxicity to HT-1080 IDH1 knockdown cells (counter line); HT-1080 IDH1 knockdown viability, ATP luminescence, 48 h; Potency, µM (top dose mostly 46.1 µM), inactives show at the highest dose activity, negative = toxicity, actives largely listed as cytotoxic; actives 2% (n = 360,000); AID 686971;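 further: potency means the concentration at half of the fitted maximal effect; 0% = DMSO wells and -100% = cell-free medium wells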
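Assay cells: HT-1080 with IDH1 knockdown, 750 per well, RPMI/5% FBS. Exposure: 48 h at 37 °C following 2 h pre-incubation. Read: CellTiter-Glo luminescence; fitted concentration-response, curve class assigned.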
IL1B secr inh: blocks inflammasome-driven IL-1 beta release; THP-1 LPS/ATP IL-1B secretion, AlphaLISA, 16 h; hits give low values; activity change, % at 57.5 µM; actives 4.7% (n = 360,000); AID 743279; in the data active means activity change below about -50%; inconclusive means mostly about -30% to -49%
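THP-1 cells pretreated 1 hr with compounds (up to 57.5 uM final), then stimulated with LPS (250 ng/mL final) plus ATP (1.25 mM final); secreted IL-1B measured by AlphaLISA after 16 hr, decreased signal indicating inhibition.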
* hit, by the source's call; ? = inconclusive; / = no result shown. Unless noted, the call rests on the fitted dose curve; in most records, active means well fitted curve in the direction sought with a large enough effect; inconclusive means small, poorly fitted or top-dose-only effect, or another doubt; inactive means no such curve, though single readings can be large; an effect the other way counts as inactive or inconclusive. Unless noted, on the % scale 0 is the no-effect control and ±100 the full control effect.

SMILES	HT1080-NT tox	TDP1 cell CPT	ELG1 DNA repair	DT40 TDP1 no CPT	HT1080 IDH1KD tx	IL1B secr inh
CCOC(=O)c1[nH]c(C)c(CCC(=O)Nc2ccccc2C(=O)OC)c1C	/	13µM*	/	16.4µM*	/	/
COc1cc(C(C)=O)ccc1Oc1cc(NN2CCCCC2)c([N+](=O)[O-])cc1[N+](=O)[O-]	-5.6%	23.1µM*	12.6%	?	-5.9%	-15.8
O=C(COc1ccccc1)NCC(c1cccs1)S(=O)(=O)c1ccc(Cl)cc1 (centres undefined)	/	?	/	23.1µM*	/	/
COc1ccccc1/C=N/NC(=O)c1ccc(-c2ccccc2)cc1	-27.2%	20.6µM*	?	?	-17.7%	26.6
CCOc1cc2c(cc1/C=C/c1noc(C)c1[N+](=O)[O-])OC(C)C2 (centres undefined)	20.1%	-27.9%	-0.4%	-0.1%	2.1%	-10.6
CN(C)c1ccc(N=Cc2nc(-c3ccccc3)oc2OC(=O)c2ccccc2)cc1	19.7%	18.4µM*	?	23.1µM*	9.7%	11.2
S=C(Nc1ccc(Oc2ccccc2)cc1)NC1CCCC1	-2.6%	-0.6%	19.7%	?	0.9%	-10.7
COc1ccccc1N1CCN(C(=O)C2CC2)CC1	16.9%	7.6%	/	-11.0%	15.9%	9.3
Cc1ccc(S(=O)(=O)Nc2cccc(C(=O)NCC(c3ccco3)N3CCCCC3)c2)cc1F (centres undefined)	-4.3%	?	-8.0%	20.6µM*	-5.9%	-66.1*
COc1cccc(OCCOCC(O)CN2CCN(Cc3ccc(Cl)cc3)CC2)c1 (centres undefined)	-2.0%	-25.7%	-26.3%	?	-9.2%	-16.9
O=C(NCCOc1ccccc1Cl)c1cccc2c1C(=O)c1ccc(Cl)cc1S2(=O)=O	7.3%	23.1µM*	4.0%	16.4µM*	7.5%	-29.7
CC(C)CCn1c(CN2CC(C)OC(C)C2)nc2c1c(=O)n(C)c(=O)n2C (centres undefined)	14.6%	-2.4%	?	-1.4%	4.3%	2.0
COCCCNc1c2c3c(cccc3[nH]c1=O)C(=O)c1ccccc1-2	?	14.6µM*	11.6µM*	16.4µM*	?	12.5
Cc1ccc2c(=O)cc(C(=O)Nc3sc4c(c3C(=O)NCC3CCCO3)CCCC4)oc2c1C (centres undefined)	/	-2.8%	/	-17.3%	/	/
Cc1ccc(-c2cc(C(=O)Nc3cc([N+](=O)[O-])ccc3C)no2)cc1F	/	-19.4%	/	-0.8%	/	/
COc1cc(Cn2c3ccc(NC(=O)NCc4ccc(F)cc4)cc3c(=O)n2C)ccc1F	?	5.8µM*	/	5.17µM*	?	60.8
COc1ccccc1CC(=O)Nc1cc(OC)c(NC(=O)c2ccccc2)cc1OC	-1.6%	-59.2%	16.4µM*	13µM*	-19.5%	-20.6
Cc1ccc(-c2csc(C(O)c3ccc(F)c(F)c3)n2)cc1C (centres undefined)	?	?	/	?	20.6µM*	-2.2
CCOC(=O)/C(C#N)=N/Nc1c(C)n(C)n(-c2ccccc2)c1=O	-25.5%	16.4µM*	?	16.4µM*	-8.1%	0.2
NCCC[C@H](N)C(=O)O	/	4.8%	/	2.7%	/	/
Cc1cccc(NC(=O)c2cc3c(=O)n(Cc4cccnc4)ccc3nc2C)c1	/	-21.7%	/	?	/	/
COC(=O)c1cn(-c2ccccc2)c(=O)c2ccccc12	3.3%	-11.8%	14.1%	-0.7%	-0.9%	-8.5
CC1(c2nnnn2-c2ccc3c(c2)OCCO3)CCC(=O)N1CC1CCCCC1 (centres undefined)	10.4%	-15.5%	/	?	0.6%	4.5
O=C(Nc1ccc2c(c1)OCCO2)C(C1CC1)N1CCN(c2ccc(C(F)(F)F)cn2)CC1 (centres undefined)	-27.1%	?	/	?	-28.5%	-8.9
COc1ccc(Nc2ncccc2C(=O)Nc2ccccc2)cc1	-3.9%	23.1µM*	?	29.1µM*	-24.9%	-13.1
SMILES	HT1080-NT tox	TDP1 cell CPT	ELG1 DNA repair	DT40 TDP1 no CPT	HT1080 IDH1KD tx	IL1B secr inh
O=C(OC(C(=O)Nc1cccc(C(F)(F)F)c1)c1ccccc1)C1CCCCC1 (centres undefined)	-7.4%	-25.7%	11.8%	?	3.2%	0.0
Cc1ccccc1Oc1cc(NC(=O)CCCn2nc(C)c([N+](=O)[O-])c2C)cc([N+](=O)[O-])c1	-1.7%	?	?	?	-10.7%	-55.5*
CCCCNc1nc2c(S(=O)(=O)c3ccccc3)nnn2c2ccccc12	16.0%	1.4%	14.8%	1.0%	10.4%	45.6
O=C(Nc1ccc(Br)cn1)c1ccc(Br)s1	-14.6%	?	?	25.9µM*	?	16.8
CC(C)CN1CCC(=O)N([C@H](CO)Cc2ccccc2)CC1	16.3%	8.3%	24.4%	-13.0%	7.0%	25.7
CCC(C(=O)OC(C)C)c1ccc2ccccc2c1 (centres undefined)	6.1%	?	10.5%	-16.4%	13.8%	53.7
CC(=O)Nc1ccc(S(=O)(=O)N(C)CC(=O)Nc2ccccc2N2CCCC2)cc1	15.0%	?	-16.2%	?	19.7%	-9.7
CC(C)CCNC(=O)[C@H](Cc1ccccc1)N1Cc2ccccc2C1=O	7.7%	?	2.5%	-11.5%	8.9%	-14.3
CCOC(=O)c1c(C)[nH]c(C(=O)C(C)Cl)c1C (centres undefined)	-0.4%	?	6.4%	?	-16.6%	-100.5*
CCOc1ccc(NC(=O)Cn2c(=O)oc3cc(S(=O)(=O)N4CCC(C)CC4)ccc32)cc1	/	9.2µM*	/	8.2µM*	/	/
O=C(OCC(=O)N1CCc2ccccc21)c1nc(Cl)ccc1Cl	3.3%	-15.4%	10.1%	-0.6%	7.5%	18.9
COc1ccccc1NC(=S)N(Cc1cccnc1)Cc1ccco1	1.0%	-1.7%	6.9%	-16.9%	-0.6%	11.1
CCc1c(C)c(C#N)c2[nH]c3ccccc3n2c1=S	?	11.6µM*	?	11.6µM*	?	/
CCOc1ccc(CCNC(=O)c2cnc3sc(N4CCCCCC4)nn3c2=O)cc1	/	18.4µM*	/	18.4µM*	/	/
N#C/C(=C(/O)c1ccc(Cl)c([N+](=O)[O-])c1)c1nc2ccccc2[nH]1	-12.7%	14.6µM*	8.2µM*	?	-14.2%	?
CCOc1ccc(-c2nnc(-c3cccnc3)o2)cc1OCC	-12.7%	?	-13.1%	16.4µM*	1.9%	-7.2
